{"source": "the supplement of paper PMC11001985", "note": "Unmarked numbers belong to inactive results."}
{"compound": "C#CCNC(=O)CCSSCCC(=O)NCCc1ccc(C=O)c(C=O)c1", "assay": "lysine labeling ratio R10:1 (500 µM / 50 µM probe), SILAC-ABPP in living cells; higher = lower intrinsic lysine reactivity toward the probe, active = 2 or less", "conditions": "HeLa; probe concentrations 500 vs 50 µM", "in_short": "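In PBS at room temperature, living HeLa cells grown with SILAC light or heavy labels were treated with 50 µM or 500 µM of an alkyne-tagged, disulfide-linked lysine probe, with label swaps in both directions. Analysis was by LC-MS/MS on a TIMS-TOF Pro after click to biotin-azide, neutravidin capture and DTT release. For each lysine, R is the median across forward and reverse replicates of the filtered median high-probe/low-probe MS1 peptide ratio, capped at 20.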"}
{"target": "PRDX2 (lysine site: K196) (UniProt P32119)", "lysine labeling ratio R10:1": 2.99}
{"target": "PLXNB2 (lysine site: K1159) (UniProt O15031)", "lysine labeling ratio R10:1": "1.75 (active)"}
{"target": "UniProt O43570 (lysine site: K279)", "lysine labeling ratio R10:1": 2.86}
{"target": "SMOC1 (lysine site: K299) (UniProt Q9H4F8)", "lysine labeling ratio R10:1": 4.95}
{"target": "FAT4 (lysine site: K1675) (UniProt Q6V0I7)", "lysine labeling ratio R10:1": "1.93 (active)"}
{"target": "RPS19 (lysine site: K97) (UniProt P39019)", "lysine labeling ratio R10:1": "1.48 (active)"}
{"target": "UniProt P05787 (lysine site: K295)", "sequence (P05787 whole entry)": "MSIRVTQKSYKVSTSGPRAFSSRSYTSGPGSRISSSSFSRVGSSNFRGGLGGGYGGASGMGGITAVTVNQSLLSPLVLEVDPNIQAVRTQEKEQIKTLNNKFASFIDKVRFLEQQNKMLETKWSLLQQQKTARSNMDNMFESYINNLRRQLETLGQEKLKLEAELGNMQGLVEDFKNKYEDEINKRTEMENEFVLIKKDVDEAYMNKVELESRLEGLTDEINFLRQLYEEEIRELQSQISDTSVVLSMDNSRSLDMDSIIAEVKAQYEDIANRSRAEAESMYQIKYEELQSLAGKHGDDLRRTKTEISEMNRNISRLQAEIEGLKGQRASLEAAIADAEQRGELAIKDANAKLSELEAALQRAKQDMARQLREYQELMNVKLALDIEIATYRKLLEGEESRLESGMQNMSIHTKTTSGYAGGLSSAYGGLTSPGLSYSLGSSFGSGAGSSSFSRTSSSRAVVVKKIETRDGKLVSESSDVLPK", "lysine labeling ratio R10:1": 11.9}
{"target": "UniProt P61978 (lysine site: K34)", "lysine labeling ratio R10:1": 3.82}
{"target": "RPL34 (lysine site: K19) (UniProt P49207)", "lysine labeling ratio R10:1": 2.71}
{"target": "PCNA (lysine site: K254) (UniProt P12004)", "lysine labeling ratio R10:1": "1.56 (active)"}
{"target": "SPTAN1 (lysine site: K825) (UniProt Q13813)", "lysine labeling ratio R10:1": 4.08}
{"target": "ARPC3 (lysine site: K29) (UniProt O15145)", "lysine labeling ratio R10:1": "1.49 (active)"}
{"target": "KIAA1549 (lysine site: K1195) (UniProt Q9HCM3)", "lysine labeling ratio R10:1": 2.77}
{"target": "HSPD1 (lysine site: K364) (UniProt P10809)", "lysine labeling ratio R10:1": 2.45}
{"target": "UniProt P23352 (lysine site: K285)", "lysine labeling ratio R10:1": 3.04}
{"target": "TFRC (lysine site: K145) (UniProt P02786)", "lysine labeling ratio R10:1": 2.7}
{"target": "THRAP3 (lysine site: K711) (UniProt Q9Y2W1)", "lysine labeling ratio R10:1": "1.73 (active)"}
{"target": "FLNA (lysine site: K2133) (UniProt P21333)", "sequence (P21333 whole entry)": "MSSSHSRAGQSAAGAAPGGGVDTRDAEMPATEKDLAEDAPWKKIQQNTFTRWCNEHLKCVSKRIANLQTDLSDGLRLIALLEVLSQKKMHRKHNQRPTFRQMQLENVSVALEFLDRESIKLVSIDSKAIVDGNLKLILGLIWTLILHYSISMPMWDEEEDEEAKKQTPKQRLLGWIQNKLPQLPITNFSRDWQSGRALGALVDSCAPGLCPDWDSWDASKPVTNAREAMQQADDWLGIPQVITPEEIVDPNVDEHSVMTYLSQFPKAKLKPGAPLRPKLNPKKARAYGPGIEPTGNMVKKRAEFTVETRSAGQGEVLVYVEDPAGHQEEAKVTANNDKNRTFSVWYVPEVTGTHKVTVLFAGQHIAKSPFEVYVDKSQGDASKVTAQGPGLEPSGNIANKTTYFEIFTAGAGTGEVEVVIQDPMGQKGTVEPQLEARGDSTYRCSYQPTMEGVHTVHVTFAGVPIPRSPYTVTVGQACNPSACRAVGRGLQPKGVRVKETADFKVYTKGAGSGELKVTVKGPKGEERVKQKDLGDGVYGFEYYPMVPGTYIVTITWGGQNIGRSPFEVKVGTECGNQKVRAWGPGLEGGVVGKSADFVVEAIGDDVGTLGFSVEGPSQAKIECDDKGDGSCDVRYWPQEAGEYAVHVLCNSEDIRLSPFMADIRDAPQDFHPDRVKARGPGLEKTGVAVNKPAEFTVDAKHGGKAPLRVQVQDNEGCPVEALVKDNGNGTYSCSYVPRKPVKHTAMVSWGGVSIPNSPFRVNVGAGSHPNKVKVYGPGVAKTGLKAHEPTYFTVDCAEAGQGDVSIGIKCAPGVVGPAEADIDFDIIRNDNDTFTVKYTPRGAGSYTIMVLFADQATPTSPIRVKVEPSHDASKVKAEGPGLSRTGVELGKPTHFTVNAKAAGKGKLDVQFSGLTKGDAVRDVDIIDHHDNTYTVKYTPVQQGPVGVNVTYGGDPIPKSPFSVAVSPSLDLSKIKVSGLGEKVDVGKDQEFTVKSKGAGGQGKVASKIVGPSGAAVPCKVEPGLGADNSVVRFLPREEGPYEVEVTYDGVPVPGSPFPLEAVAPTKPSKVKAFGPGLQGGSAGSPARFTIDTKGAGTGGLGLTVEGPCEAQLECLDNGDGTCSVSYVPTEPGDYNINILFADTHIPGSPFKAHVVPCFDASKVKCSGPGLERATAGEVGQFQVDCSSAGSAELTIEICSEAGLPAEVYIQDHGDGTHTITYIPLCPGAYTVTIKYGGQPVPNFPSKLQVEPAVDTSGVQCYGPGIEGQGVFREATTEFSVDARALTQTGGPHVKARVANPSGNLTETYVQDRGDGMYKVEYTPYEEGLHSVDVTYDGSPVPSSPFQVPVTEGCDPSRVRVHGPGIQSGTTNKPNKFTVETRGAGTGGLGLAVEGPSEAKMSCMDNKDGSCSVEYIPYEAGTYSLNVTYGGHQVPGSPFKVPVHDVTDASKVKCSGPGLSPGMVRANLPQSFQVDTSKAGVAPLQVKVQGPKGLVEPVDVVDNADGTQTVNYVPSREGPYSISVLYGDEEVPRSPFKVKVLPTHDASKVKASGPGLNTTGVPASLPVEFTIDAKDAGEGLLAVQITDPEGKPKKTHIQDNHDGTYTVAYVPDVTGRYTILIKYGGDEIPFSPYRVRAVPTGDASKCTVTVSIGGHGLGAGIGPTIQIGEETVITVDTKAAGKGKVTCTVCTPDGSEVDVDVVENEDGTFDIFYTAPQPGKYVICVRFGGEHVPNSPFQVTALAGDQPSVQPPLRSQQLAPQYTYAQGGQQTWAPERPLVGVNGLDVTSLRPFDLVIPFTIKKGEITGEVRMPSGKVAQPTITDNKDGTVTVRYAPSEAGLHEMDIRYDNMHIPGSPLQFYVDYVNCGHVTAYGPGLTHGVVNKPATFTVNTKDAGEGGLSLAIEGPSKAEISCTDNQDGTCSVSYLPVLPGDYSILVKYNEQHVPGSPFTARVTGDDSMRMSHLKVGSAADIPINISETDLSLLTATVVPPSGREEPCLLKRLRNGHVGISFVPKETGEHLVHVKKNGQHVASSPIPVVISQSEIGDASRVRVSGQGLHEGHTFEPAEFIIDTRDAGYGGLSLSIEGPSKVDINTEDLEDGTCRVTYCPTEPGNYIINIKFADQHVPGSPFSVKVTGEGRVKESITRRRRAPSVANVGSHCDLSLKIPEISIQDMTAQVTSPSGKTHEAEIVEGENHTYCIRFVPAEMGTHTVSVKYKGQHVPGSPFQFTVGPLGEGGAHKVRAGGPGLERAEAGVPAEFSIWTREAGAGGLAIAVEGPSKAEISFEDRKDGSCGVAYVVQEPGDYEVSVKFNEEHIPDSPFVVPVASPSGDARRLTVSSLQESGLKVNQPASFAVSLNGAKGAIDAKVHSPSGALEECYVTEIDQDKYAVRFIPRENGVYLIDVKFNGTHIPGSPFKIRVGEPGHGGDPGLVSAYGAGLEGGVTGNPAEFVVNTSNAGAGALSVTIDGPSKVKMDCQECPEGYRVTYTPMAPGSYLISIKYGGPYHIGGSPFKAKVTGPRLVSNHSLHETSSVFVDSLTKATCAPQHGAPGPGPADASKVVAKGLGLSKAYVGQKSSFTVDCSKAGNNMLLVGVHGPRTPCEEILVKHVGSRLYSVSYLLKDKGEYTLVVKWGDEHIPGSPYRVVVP", "lysine labeling ratio R10:1": 2.27}
{"target": "SEMA3C (lysine site: K724) (UniProt Q99985)", "sequence (Q99985 whole entry)": "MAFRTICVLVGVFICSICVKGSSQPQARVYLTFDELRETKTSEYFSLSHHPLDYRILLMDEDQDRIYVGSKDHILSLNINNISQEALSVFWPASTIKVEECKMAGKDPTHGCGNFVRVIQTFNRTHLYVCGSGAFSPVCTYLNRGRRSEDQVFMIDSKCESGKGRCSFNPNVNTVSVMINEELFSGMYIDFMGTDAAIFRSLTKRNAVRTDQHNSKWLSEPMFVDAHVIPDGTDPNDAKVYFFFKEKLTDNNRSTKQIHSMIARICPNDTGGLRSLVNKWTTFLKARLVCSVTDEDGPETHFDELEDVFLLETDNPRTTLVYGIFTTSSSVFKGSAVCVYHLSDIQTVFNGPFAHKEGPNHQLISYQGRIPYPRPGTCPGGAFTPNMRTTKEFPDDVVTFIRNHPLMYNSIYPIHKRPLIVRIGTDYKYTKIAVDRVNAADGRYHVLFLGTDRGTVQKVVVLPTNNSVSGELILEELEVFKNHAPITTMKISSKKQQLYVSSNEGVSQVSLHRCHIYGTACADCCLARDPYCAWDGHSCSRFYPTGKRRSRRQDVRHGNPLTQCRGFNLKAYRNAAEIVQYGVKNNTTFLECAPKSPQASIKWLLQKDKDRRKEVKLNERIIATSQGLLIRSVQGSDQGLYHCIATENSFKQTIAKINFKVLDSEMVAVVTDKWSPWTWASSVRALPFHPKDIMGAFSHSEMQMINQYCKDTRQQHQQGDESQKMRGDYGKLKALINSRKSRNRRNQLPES", "lysine labeling ratio R10:1": 4.97}
{"target": "CD46 (lysine site: K227) (UniProt P15529)", "lysine labeling ratio R10:1": 6.48}
{"target": "UniProt Q16513 (lysine site: K690)", "lysine labeling ratio R10:1": 2.89}
{"target": "AGRN (lysine site: K1198) (UniProt O00468)", "lysine labeling ratio R10:1": 3.68}
{"target": "EHD2 (lysine site: K220) (UniProt Q9NZN4)", "sequence (Q9NZN4 whole entry)": "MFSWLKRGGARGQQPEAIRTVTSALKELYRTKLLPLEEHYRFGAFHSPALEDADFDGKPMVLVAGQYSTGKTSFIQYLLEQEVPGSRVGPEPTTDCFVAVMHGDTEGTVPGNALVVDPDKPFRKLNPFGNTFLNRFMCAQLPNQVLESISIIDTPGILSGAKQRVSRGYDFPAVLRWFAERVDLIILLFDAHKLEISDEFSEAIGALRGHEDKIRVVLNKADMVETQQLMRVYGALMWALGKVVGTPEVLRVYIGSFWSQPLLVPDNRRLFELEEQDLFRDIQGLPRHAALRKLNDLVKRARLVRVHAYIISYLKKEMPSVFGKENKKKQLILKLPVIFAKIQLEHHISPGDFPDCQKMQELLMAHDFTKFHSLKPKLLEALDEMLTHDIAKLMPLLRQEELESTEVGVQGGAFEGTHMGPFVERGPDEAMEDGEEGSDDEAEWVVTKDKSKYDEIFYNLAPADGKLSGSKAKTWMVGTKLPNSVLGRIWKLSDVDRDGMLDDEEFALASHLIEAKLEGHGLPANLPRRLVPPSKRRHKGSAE", "lysine labeling ratio R10:1": 2.14}
{"target": "AHNAK (lysine site: K2993) (UniProt Q09666)", "lysine labeling ratio R10:1": "1 (active)"}
{"target": "ANPEP (lysine site: K205) (UniProt P15144)", "lysine labeling ratio R10:1": 2.56}
{"target": "CSPG4 (lysine site: K1711) (UniProt Q6UVK1)", "lysine labeling ratio R10:1": "0.655 (active)"}
{"target": "LAMC1 (lysine site: K1329) (UniProt P11047)", "lysine labeling ratio R10:1": "1.2 (active)"}
{"target": "EHD2 (lysine site: K491) (UniProt Q9NZN4)", "lysine labeling ratio R10:1": "1.25 (active)"}
{"target": "DDX3X (lysine site: K491) (UniProt O00571)", "lysine labeling ratio R10:1": 2.59}
{"target": "ENG (lysine site: K513) (UniProt P17813)", "lysine labeling ratio R10:1": 4.09}
{"target": "FLNA (lysine site: K2000) (UniProt P21333)", "lysine labeling ratio R10:1": "1.14 (active)"}
{"target": "TXNRD1 (lysine site: K245) (UniProt Q16881)", "sequence (Q16881 whole entry)": "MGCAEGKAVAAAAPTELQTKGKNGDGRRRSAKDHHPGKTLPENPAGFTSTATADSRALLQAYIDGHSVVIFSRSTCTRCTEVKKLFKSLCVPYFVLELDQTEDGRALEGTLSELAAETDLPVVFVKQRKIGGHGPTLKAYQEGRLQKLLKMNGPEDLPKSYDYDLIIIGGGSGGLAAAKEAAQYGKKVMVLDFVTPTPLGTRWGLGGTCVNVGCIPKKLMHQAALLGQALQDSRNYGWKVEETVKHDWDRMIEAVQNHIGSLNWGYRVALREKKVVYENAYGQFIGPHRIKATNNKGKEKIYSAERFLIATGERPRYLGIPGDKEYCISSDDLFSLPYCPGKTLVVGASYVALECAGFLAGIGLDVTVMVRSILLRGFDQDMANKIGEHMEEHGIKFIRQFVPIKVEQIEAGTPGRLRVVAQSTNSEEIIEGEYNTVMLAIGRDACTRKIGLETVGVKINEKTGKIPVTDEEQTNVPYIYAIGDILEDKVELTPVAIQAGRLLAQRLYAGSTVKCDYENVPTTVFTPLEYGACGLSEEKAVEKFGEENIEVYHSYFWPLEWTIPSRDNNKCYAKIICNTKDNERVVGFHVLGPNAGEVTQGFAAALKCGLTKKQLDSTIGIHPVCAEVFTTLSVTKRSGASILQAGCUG", "lysine labeling ratio R10:1": 7.79}
{"target": "UniProt Q00341 (lysine site: K1066)", "lysine labeling ratio R10:1": 6.11}
{"target": "CDH2 (lysine site: K189) (UniProt P19022)", "lysine labeling ratio R10:1": 4.45}
{"target": "SEMA3C (lysine site: K431) (UniProt Q99985)", "lysine labeling ratio R10:1": 2.67}
{"target": "PTPRM (lysine site: K375) (UniProt P28827)", "lysine labeling ratio R10:1": 5.3}
{"target": "P4HB (lysine site: K114) (UniProt P07237)", "lysine labeling ratio R10:1": 6.39}
{"target": "PDIA3 (lysine site: K347) (UniProt P30101)", "lysine labeling ratio R10:1": 5.72}
{"target": "CKAP4 (lysine site: K301) (UniProt Q07065)", "lysine labeling ratio R10:1": 2.85}
{"target": "UniProt P55072 (lysine site: K658)", "lysine labeling ratio R10:1": 6.64}
